These results are taken from PubChem BioAssay (NCATS).

A number with no mark means an inactive call. Inconclusive results are not listed. Activity calls are given as the source filed them. Calls follow the shape of the dose curve; as a rule, active = well fitted curve in the direction sought with a large enough effect; inconclusive = small, poorly fitted or top-dose-only effect, or another doubt; inactive = no such curve, though single readings can be large; an effect the other way counts as inactive or inconclusive.

Assay [1] can be described thus: OV-KATE Cancer Cell Toxicity qHTS against the NCATS CANVASS Library (AID 1347345). Also: potency is read from the fitted curve at half-maximal effect. As to activity change, negative = cytotoxicity: % is scaled to controls: 0 for no effect and ±100 for the full control effect. In a few lines: (§1)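 Following a 4 h pre-incubation of 1000 seeded cells, compounds were pinned in an 11-pnt dilution series and left for 72 h; viability then came from CellTiter-Glo.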
Assay [2] is described as follows: SW1088 Cancer Cell Toxicity qHTS against the NCATS CANVASS Library (AID 1347350). Also: nearly all actives have a fitted effect of over 75% in size. Also: potency is read from the fitted curve at half-maximal effect. In a few lines: as §1
Assay [3] can be described thus: HPAF-II 12hr Apoptosis Induction qHTS against the NCATS CANVASS Library (AID 1347358). Also: 0% is about no effect. In a few lines: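 Apoptosis in HPAF-II pancreatic cancer cells is scored as caspase 3/7 luminescence following a 12-hour exposure to an 11-point compound series.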
Assay [4] is described as follows: HEK293 24hr Apoptosis Induction qHTS against the NCATS CANVASS Library (AID 1347359). Also: 0% is about no effect. In a few lines: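 HEK293 cells (500/well, DMEM + 10% FBS) were exposed to compounds in an 11-point series for 24 hours at 37 degrees C, then caspase-3/7 activity was read by Caspase-Glo DEVD luciferase luminescence after 15 min.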
Assay [5] has as its target Luciferin 4-monooxygenase (Photinus pyralis) (UniProt P08659). The assay is described as follows: Firefly luciferase counterscreen qHTS: Assay Interference Panel against the NCATS CANVASS Library (AID 1347363). Also: series mostly up to about 57 µM; 0% is about no effect. In a few lines:
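Purified P. pyralis luciferase was added to compounds (11-point series) preincubated 15 min at room temperature with substrate containing 0.013 mM D-luciferin and 0.013 mM ATP; luminescence was read after 5 min.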

The nature of assay [6]: SDT Cancer Cell Toxicity qHTS against the NCATS CANVASS Library (AID 1347365). Also: nearly all actives have a fitted effect of over 60% in size. Also: potency is read from the fitted curve at half-maximal effect. In a few lines:
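Dispense 500 SDT cells per well; pin-transfer compounds; incubate 72 hr at 37C, 5% CO2, 95% RH; add CellTiterGlo and read luminescence.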

The nature of assay [7]: qHTS for ATAD5 Agonist screened against the NCATS CANVASS Library (AID 1347367).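 Also: luciferase reporter driven by ATAD5 which rises upon DNA damage; 0% is about no effect.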 In a few lines:
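Step one plated reporter cells and let them acclimate 5hr. Step two pinned compounds with MMS as positive and 0.46% DMSO as negative control. After 16hr incubation, fluorescence viability then luminescence were read.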

Assay [8] in a line: DH5-alpha competent E. coli microbial cell viability qHTS against the NCATS CANVASS Library (AID 1347377). The following applies: outcome: dose series up to 46.1 µM unless noted. In a few lines: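 Cell viability of competent DH5-alpha E. coli is scored from ATP content by luminescence. Cells sit overnight at 37C with compound across an 11-point concentration series.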
A short description of assay [9]: qHTS for Activators of p53 Stress Response Pathway screened against the NCATS CANVASS Library (AID 1347388). Also: potency is read from the fitted curve at half-maximal effect. As to activation: 0% is about no effect. In a few lines:
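p53RE-bla HCT-116 cells (4000/well) were plated 5 h at 37C, exposed to compounds for 16 h at 37C over an 11-point concentration series, then loaded with CCF4 for 2 h at room temperature; 460/530 nm emission ratio read.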

Assay [10] can be described thus: qHTS for inhibitors of Wild type Zika virus screened against the NCATS CANVASS Library (AID 1347396).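 Also: ATP luminescence of surviving cells so rescue from viral cell killing; series mostly up to about 46 µM; % is scaled to controls: 0 for no effect and ±100 for the full control effect.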 In a few lines:
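Vero 766 cells, 1000/well, o/n attach; cpds pin-transferred (11-pt qHTS); WT Zika added; 72 h, 37C, 5% CO2; CellTiter Glo lumi. Uninfected + vehicle = 100% inhibition.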

Assay [11] in a line: OV-SAHO Cancer Cell Toxicity qHTS against the NCATS CANVASS Library (AID 1347348). Also: nearly all actives have a fitted effect of over 55% in size. Also: potency is read from the fitted curve at half-maximal effect. As to activity change, negative = cytotoxicity: series mostly up to about 38 µM; % is scaled to controls: 0 for no effect and ±100 for the full control effect. In a few lines: as §1
The nature of assay [12]: HEK-293 Cancer Cell Toxicity qHTS against the NCATS CANVASS Library (AID 1347355). Also: nearly all actives have a fitted effect of over 65% in size. Also: potency is read from the fitted curve at half-maximal effect. As to activity change, negative = cytotoxicity: series mostly up to about 46 µM; % is scaled to controls: 0 for no effect and ±100 for the full control effect. In a few lines:
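qHTS cytotoxicity: compounds tested in 11 concentrations on 1000 seeded cells per well over 72 h; bortezomib served as control; signal from CellTiter-Glo luminescence.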

Assay [13] is described as follows: G06 Cancer Cell Toxicity qHTS against the NCATS CANVASS Library (AID 1347368). Also: nearly all actives have a fitted effect of over 60% in size. Also: potency is read from the fitted curve at half-maximal effect. In a few lines:
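Cytotoxicity toward canine glioma G06 cells is scored from cellular ATP via luminescence after 72 hr compound exposure at 500 cells/well.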

Assay [14] is described as follows: qHTS for Hypoxia signaling pathway (HIF-1) antagonists against the NCATS CANVASS Library (AID 1347374). Also: potency is read from the fitted curve at half-maximal effect; nearly all actives have a fitted effect of over 60% in size. In a few lines: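 HRE-bla ME-180 cells (2,000/well, 0.5% dialyzed FBS) were pre-incubated 5 h, then given an 11-point compound series plus CoCl2 (60 uM solution as added) for 17 h at 37C. CCF4 β-lactamase read (ex 405, em 460/530 nm) after 2 h at RT.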
Assay [15] can be described thus: qHTS for activators of Nrf2/ARE signaling pathway screened against the NCATS CANVASS Library (AID 1347391). Also: nearly all actives have a fitted effect of over 60% in size. Also: potency is read from the fitted curve at half-maximal effect. As to activation: 0% is about no effect. In a few lines:
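Cells carrying an ARE-driven beta-lactamase reporter (HepG2 background) are dosed for 16 h, then stained with CCF4. Cell viability in the same wells is measured by CellTiter-Glo luminescence.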

Assay [16] is described as follows: qHTS for inhibitors of ER calcium dysfunction: SERCaMP assay screened against the NCATS CANVASS Library (AID 1347393).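 Also: series mostly up to about 77 µM; % is scaled to controls: 0 for no effect and ±100 for the full control effect; lower secreted reporter signal means inhibitor of ER calcium depletion; nearly all actives have a fitted effect of over 40% in size.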 In a few lines: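 qHTS in SH-SY5Y reporter cells: 16 h compound pretreatment, 4 h thapsigargin, then secreted Gaussia luciferase measured by luminescence.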
Assay [17] in a line: A2780 Cisplatin Sensitive Ovarian Cancer Cell Toxicity qHTS against the NCATS CANVASS Library (AID 1347353). Also: nearly all actives have a fitted effect of over 60% in size. Also: potency is read from the fitted curve at half-maximal effect. In a few lines: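 Seventy-two-hour exposure of cisplatin-sensitive A2780 ovarian cells to an 11-concentration qHTS series; cytotoxicity is inferred from loss of ATPLite luminescence. Bortezomib titration served as positive control.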
Assay [18] is described as follows: KB-8-5-11 Cancer Cell Toxicity qHTS against the NCATS CANVASS Library (AID 1347364). Also: nearly all actives have a fitted effect of over 75% in size. In a few lines: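 Natural products were titrated in 11 points onto KB-8-5-11 cells, 500 per well, and cytotoxicity was scored from CellTiter-Glo luminescence after 72 hr culture.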
A short description of assay [19]: Inflammasome Signaling qHTS Counterscreen: IL-1-beta AlphaLISA counterscreen against the NCATS CANVASS Library (AID 1347381).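 Also: cell-free check with purified IL-1β in medium and no THP-1 cells; series mostly up to about 57 µM; 0% is about no effect.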 In a few lines: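 To flag interference with the AlphaLISA read-out, a known amount of purified IL-1-beta (4 pg) replaced cell supernatant. Detection used anti-IL-1-beta acceptor beads, biotinylated antibody and streptavidin donor beads at room temperature.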

Assay [20] in a line: qHTS for activators of dead-cell proteases activity screened against the NCATS CANVASS Library (AID 1347392).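 Also: luminescence from protease leaking out of membrane-damaged cells cleaving impermeant substrate; 0% is about no effect; rising signal means more cytotoxicity.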 In a few lines:
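HepG2 cells (2000/well) attached 18 h at 37C, then exposed 5 h to compounds (11-point qHTS). Dead-cell protease activity read as luminescence from cell-impermeant AAF-aminoluciferin substrate after 15 min at room temperature.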

Luciferin 4-monooxygenase (Photinus pyralis), sequence (P08659 whole entry, looked up): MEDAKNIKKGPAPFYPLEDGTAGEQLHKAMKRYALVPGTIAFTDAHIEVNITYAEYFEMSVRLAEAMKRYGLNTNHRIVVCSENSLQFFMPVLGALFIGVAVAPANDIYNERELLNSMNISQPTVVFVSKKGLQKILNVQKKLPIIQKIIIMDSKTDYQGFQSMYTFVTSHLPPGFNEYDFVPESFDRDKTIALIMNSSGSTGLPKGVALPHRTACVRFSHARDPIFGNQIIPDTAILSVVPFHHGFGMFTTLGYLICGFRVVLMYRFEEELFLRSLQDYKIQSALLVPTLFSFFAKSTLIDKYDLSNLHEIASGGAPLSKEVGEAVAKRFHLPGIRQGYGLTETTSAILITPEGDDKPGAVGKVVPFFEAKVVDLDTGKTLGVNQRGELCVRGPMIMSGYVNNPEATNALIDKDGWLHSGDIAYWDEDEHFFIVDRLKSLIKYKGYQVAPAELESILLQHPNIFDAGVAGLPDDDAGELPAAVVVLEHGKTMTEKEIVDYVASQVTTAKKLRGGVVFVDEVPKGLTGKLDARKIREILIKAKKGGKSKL

For the molecule `Cc1occ2c1C(=O)c1c(cc(O)c(O)c1O)C2=O`, the Potency entry in assay [1], in assay [3], in [4], in assay [5] and in assay [7] was “inactive” each time. In addition, the Potency was 5.95 µM (active) in [2], 1.05 µM (active) in [6] and 11.7 µM (active) in assay [9]. Further, the call in assay [8] and in assay [10] was inactive.
In the case of `C/C=C(/C)c1c(Cl)c(O)c(C)c2c1Oc1c(Cl)c(O)c(Cl)c(C)c1C(=O)O2`, the Potency result in assay [1], in [11], in assay [12], in [3], in assay [5] and in assay [7] was “inactive” in each case. The Potency entry in [13], in assay [15] and in assay [16] was “inactive” in each case. The Potency is 18.8 µM (active) in [2] and 10.6 µM (active) in [14].
On to `COc1cc2c(c(O)c1O)C(=O)c1c(coc1C)C2=O`, for which the Potency in assay [1] is 6.66 µM (active); in [11] it was 4.2 µM (active); in assay [2] it was 9.43 µM (active); in assay [17] it was 4.69 µM (active); in assay [12], 9.35 µM (active); in assay [6], 14.8 µM (active). Besides, the Potency was 11.8 µM (active) in [13] and 5.29 µM (active) in assay [14]. Also, the Potency result in assay [3], in [4], in [18], in assay [7] and in assay [16] was “inactive” in each case. Besides, the outcome in assay [8], in [19] and in assay [10] was inactive.
As to `C=CC(CCCCC)C1C(=O)NC(=O)C1C(=O)C1C2C(C)CC(C(=O)O)CC2CC1(O)C(=O)/C=C/C` (stereo not drawn), the Potency result in assay [1], in assay [11], in assay [12], in [4], in assay [5] and in assay [18] was “inactive” throughout. Also, the Potency result in assay [6], in [7], in assay [13] and in assay [16] was “inactive” throughout. Besides, the Potency was 8.38 µM (active) in assay [14] and 2.09 µM (active) in assay [15]. In addition, the call in [8], in [19] and in [10] was inactive.
As to `COc1c(O)cc2c(c1O)C(=O)c1c(coc1C)C2=O`, the Potency entry in assay [11], in assay [12], in assay [3], in [18] and in assay [20] was “inactive” each time. Moreover, the Potency in assay [14] was 14.9 µM (active); in assay [15] it was 7.41 µM (active). Moreover, the molecule was called inactive in assay [8], in assay [19] and in assay [10].
Consider `COc1cc(C2OCC3C(c4ccc(O)c(OC)c4)OCC23)ccc1O` (stereo not drawn), for which the activity change, negative = cytotoxicity is -0.541% [at 7.64 µM] in assay [1], -15.1% [at 7.64 µM] in assay [11] and 2.04% [at 9.19 µM] in [6]. In addition, the outcome in assay [2] is “inactive [at 7.64 µM]”; in assay [17] it was “inactive [at 9.19 µM]”; in assay [18], “inactive [at 9.19 µM]”; in [13] it was “inactive [at 9.19 µM]”; in [8], “inactive [at 9.19 µM]”. The caspase activation in assay [3] was 6.04% [at 9.19 µM]. Moreover, the activation in assay [7] was 3.68% [at 9.19 µM]. In addition, the activity change, negative = inhibition in assay [19] was -8.43% [at 11.5 µM]; in assay [16], 43.6% [at 15.3 µM]. Moreover, in [15], the Potency is 0.305 µM (active). Moreover, the activation (cytotoxicity) in assay [20] is 4.3% [at 9.19 µM]. For the same molecule, in [10], the activity change, negative = antiviral is -5.5% [at 9.14 µM].
With `C[C@]12CC[C@]3(C1)[C@H](CC2=O)C[C@@H](OC(=O)c1ccccc1)[C@H]1[C@](C)(C(=O)O)CCC[C@@]13C`, the Potency result in assay [1], in [3], in assay [5], in [7], in assay [9] and in assay [20] was “inactive” throughout. For the same molecule, the Potency result in assay [16] was “inactive”. The Potency was 1.49 µM (active) in assay [2], 16.6 µM (active) in assay [17], 13.2 µM (active) in [12] and 3.71 µM (active) in assay [15].
